Assay outcomes as filed in PubChem.
PTK2B oligo ant: blocks oligomerization of human Pyk2 in cells. z-score (the deposit names both 25 µM and 10 µM). Q293 cells, Pyk2 FERM NanoBiT luminescence; active compounds read low. hit rate 0.83% among 99,000. Q14289;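 active = Z-score of -3 or lower, scaled per plate to the spread of control and sample wells; inactive = z-score above -3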;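 also: negative z-score means lost luminescence so less FERM oligomerization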
FAK inh: inhibitors of human focal adhesion kinase; biochemical FAK kinase activity assay; inhibition, %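 (tested at 7 µM)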; hit rate 0.84% among 97,000; AID 727
Mac1 fbg inh: blocks human CD11b/CD18 adhesion to fibrinogen; P05107+P11215; K562 CD11b/CD18 adhesion to fibrinogen, ATPlite luminescence; Mn2+ added to activate the integrin; inhibition, % at 10 µM; hit rate 0.54% among 93,000;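 active = primary inhibition of 50% or more at 10 µM, then 40% or more on retest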
Target sequence (P05107 whole entry, looked up, other chains not shown): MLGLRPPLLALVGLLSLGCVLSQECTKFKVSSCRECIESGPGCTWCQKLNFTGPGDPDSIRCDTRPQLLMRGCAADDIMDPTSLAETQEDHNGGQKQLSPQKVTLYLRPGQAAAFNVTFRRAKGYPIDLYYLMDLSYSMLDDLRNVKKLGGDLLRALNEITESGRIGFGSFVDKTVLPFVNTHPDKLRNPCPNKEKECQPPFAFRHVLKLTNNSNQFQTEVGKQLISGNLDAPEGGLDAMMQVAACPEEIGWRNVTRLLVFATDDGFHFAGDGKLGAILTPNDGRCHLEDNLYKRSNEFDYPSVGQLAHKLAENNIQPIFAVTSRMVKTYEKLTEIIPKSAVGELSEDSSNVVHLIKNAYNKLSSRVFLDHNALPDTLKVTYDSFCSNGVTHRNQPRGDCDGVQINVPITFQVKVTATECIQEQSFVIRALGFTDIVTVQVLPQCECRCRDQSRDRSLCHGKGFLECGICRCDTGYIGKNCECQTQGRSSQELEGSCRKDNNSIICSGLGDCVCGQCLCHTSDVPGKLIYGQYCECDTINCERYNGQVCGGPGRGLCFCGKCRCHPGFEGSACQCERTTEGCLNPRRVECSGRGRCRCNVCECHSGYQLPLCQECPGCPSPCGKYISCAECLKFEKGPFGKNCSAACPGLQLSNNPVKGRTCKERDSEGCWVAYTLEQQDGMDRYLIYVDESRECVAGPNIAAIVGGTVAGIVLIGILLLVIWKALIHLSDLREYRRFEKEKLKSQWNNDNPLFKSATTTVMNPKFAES
CD11b adhes enh: increases human CD11b/CD18 adhesion to fibrinogen; AID 1499; hit rate 0.07% among 93,000; P05107+P11215; K562 CD11b/CD18 adhesion to fibrinogen, ATPlite luminescence; activation, % at 10 µM;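 active = 10 µM primary screen giving 50% or more activity, confirmed by 40% or more on retest at that dose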
FAK inh confirm: confirmation of human focal adhesion kinase (FAK) inhibitors; shares compounds with FAK inh; FAK kinase biochemical inhibition assay; inhibition, % at 7 µM; hit rate 28% among 750
Large screens that a line does not name were inactive (follow-up assays come after a bar, where shown). An excerpt weighted towards active compounds, which were near 1.8% of everything screened. Rule as the data show it, unless noted: active = inhibition above about 19%; inactive = the rest.

c1ccc(-c2nnc(-c3ccccc3)c(-c3c[nH]c4ccccc34)n2)cc1	none
COc1ccc(CSCC(=O)N/N=C/c2ccc(OCC(=O)NCc3ccco3)cc2)cc1	none
Cc1noc(C)c1CSc1nc2ccccc2n1CCc1ccccc1	none
c1csc(Cc2nn3c(-c4n[nH]c5c4CCC5)nnc3s2)c1	FAK inh 28 | FAK inh confirm inactive
CC(C)(CS(=O)(=O)[O-])NC(=O)CC[N+](C)(C)CCO	FAK inh 28 | FAK inh confirm inactive
CONC(=O)Nc1ccccc1[N+](=O)[O-]	none (no result: PTK2B oligo ant, FAK inh)
Cc1nn(-c2cc(N3CCCCC3)ccc2N)c(=O)c2ccccc12	none (no result: Mac1 fbg inh, CD11b adhes enh)
CN1C(=O)c2cccc3c(S(=O)(=O)NCc4ccco4)ccc1c23	FAK inh 36.2 | FAK inh confirm 21.2
COc1ccc(C(=O)Nc2nc(-c3cccs3)cs2)cc1	none
Cc1ccc(NC(=O)CN(C)C(=O)CCC(=O)c2cccs2)cc1	none (no result: PTK2B oligo ant, FAK inh)
Cc1noc(C(=O)Nc2sc3c(c2C#N)CCC3)c1Cl	Mac1 fbg inh 58.3 (no result: PTK2B oligo ant)
O=C(CC1Sc2ccccc2NC1=O)OC(C(=O)NCCc1ccccc1)c1cccnc1 (stereo not drawn)	FAK inh 33 (no result: Mac1 fbg inh, CD11b adhes enh) | FAK inh confirm inactive
Brc1ccc(-c2ccc(/C=N/Nc3nc4ccccc4[nH]3)o2)cc1	none (no result: PTK2B oligo ant, FAK inh)
Cc1cc(C)cc(-n2c(SCC(=O)Nc3cccc(S(=O)(=O)NC4=NCCCCC4)c3)nc3ccccc3c2=O)c1	none (no result: PTK2B oligo ant, FAK inh)
COC(=O)c1sc2cnccc2c1N	FAK inh 24.3 | FAK inh confirm inactive
COc1ccc2cc(C(N)=O)/c(=N/NC(=O)c3ccco3)oc2c1	none (no result: PTK2B oligo ant, FAK inh)
COc1ccc(NC(=S)N2CCNC(=O)C2CC(=O)Nc2ccc(C)cc2)cc1 (stereo not drawn)	none (no result: PTK2B oligo ant, FAK inh)
Cc1c(N=C2SCC(=O)N2/N=C\c2ccc(Br)cc2)c(=O)n(-c2ccccc2)n1C	none (no result: PTK2B oligo ant, FAK inh)
Cc1ccc(-c2nc3ccccc3s2)cc1NC(=S)NC(=O)c1ccccc1	none
COc1ccc(C(c2nnnn2Cc2ccc(F)cc2)N2CCN(c3ccccc3)CC2)cc1 (stereo not drawn)	PTK2B oligo ant -3.4
COC(=O)c1ccc(COc2ccc(/C=C(\C#N)c3nc4ccccc4[nH]3)cc2OC)o1	FAK inh 56 (no result: Mac1 fbg inh, CD11b adhes enh) | FAK inh confirm 23
CCCCc1c(O)nc2ccccn2c1=O	none (no result: PTK2B oligo ant, FAK inh)
Cc1nc(SCC(=O)Nc2ccc3c(c2)OCO3)c(C#N)c2c1CCCC2	PTK2B oligo ant -3.2
COc1ccc(OC)c(C(c2nnnn2C2CCCC2)N2CCN(c3ccccc3F)CC2)c1 (stereo not drawn)	PTK2B oligo ant -3.82
CCOc1ccc(S(=O)(=O)Nc2ccccc2SC)c2cccnc12	FAK inh 20 (no result: Mac1 fbg inh, CD11b adhes enh) | FAK inh confirm inactive
COc1ccc(S(=O)(=O)N/N=C(/C)c2cccc(NC(=O)c3ccccc3Cl)c2)cc1	none
N#Cc1ccccc1/C=N/Nc1nc(-c2ccccc2)c2cc(Cl)ccc2n1	FAK inh 50.1 | FAK inh confirm 34.2
O=C(c1ccc(C#CC2(O)CCCCC2)cc1)N1CCN(C(c2ccccc2)c2ccccc2)CC1	none
CCOc1ccc(NCc2ccccc2OCc2cccc(F)c2)cc1	none (no result: PTK2B oligo ant, FAK inh)
COc1nnc(-c2ccc(N3CCCCC3)c(NC(C)=O)c2)c2ccccc12	FAK inh 20 | FAK inh confirm 19
c1coc(-c2nnc3sc(Cc4cccs4)nn23)c1	FAK inh 25 | FAK inh confirm inactive
O=C(COC(=O)CC12CC3CC(CC(Br)(C3)C1)C2)NC(=O)NCc1ccco1	none (no result: Mac1 fbg inh, CD11b adhes enh)
O=C(c1nc2nc(-c3cccs3)cc(C(F)(F)F)n2n1)N1CCN(Cc2ccccc2)CC1	none (no result: Mac1 fbg inh, CD11b adhes enh)
COc1ccc2c(c1)CCc1c(C(=O)Nc3ccn(Cc4ccc(C)cc4)n3)noc1-2	FAK inh 26 | FAK inh confirm inactive
CCC(C)NS(=O)(=O)c1ccc(NS(=O)(=O)c2ccc(F)cc2)cc1 (stereo not drawn)	none
O=C(COC(=O)CCCSc1nc2ccccc2[nH]1)Nc1ccc(Cl)cc1	none (no result: PTK2B oligo ant, FAK inh)
CN1C(=O)c2cccc3c(S(=O)(=O)Nc4ccccn4)ccc1c23	none (no result: Mac1 fbg inh, CD11b adhes enh)
O=c1cc(-c2cccc3ccccc23)[nH][nH]1	FAK inh 23.3 (no result: Mac1 fbg inh, CD11b adhes enh) | FAK inh confirm inactive
N#Cc1cnn2c1nc(N1CCOCC1)c1ccccc12	FAK inh 50.7 | FAK inh confirm 26.0
Cc1cccc(C)c1N1CCN(c2nc(N(C)C)oc(=O)c2C#N)CC1	none (no result: Mac1 fbg inh, CD11b adhes enh)
Nc1ccc(-c2nc3ccccc3[nH]2)cc1	none (no result: PTK2B oligo ant)
Cc1ccc2nsnc2c1S(=O)(=O)NCCc1c(C)[nH]c2ccc(F)cc12	none
CCCc1nc2n[nH]c(N)c2c2c1CCCC2	FAK inh 21.4 | FAK inh confirm inactive
CC1(c2ccc3noc(-c4ccc(F)cc4)c3c2)OCCO1	none
Cc1ccccc1-c1ccc(Nc2ccc(N3CCOCC3)cc2)nn1	FAK inh 31 | FAK inh confirm 33
O=C(c1ccco1)[C@@H]1[C@@H]2C(=O)N(c3ccc(F)cc3)C(=O)[C@@H]2C2c3ccccc3C=CN21 (stereo partly drawn)	FAK inh 34.6 (no result: PTK2B oligo ant) | FAK inh confirm inactive
CCN(CC)CCOc1nc(C)nc2c1oc1ccccc12	none
COc1ccc(C2=NO[C@@H]3[C@@H]4C[C@@H]([C@H]5C(=O)N(c6ccc7c(c6)OCO7)C(=O)[C@@H]45)[C@H]23)cc1OC	none (no result: PTK2B oligo ant, FAK inh)
CCOC(=O)C1=C(c2ccccc2)NC(=S)NC1c1cccc([N+](=O)[O-])c1 (stereo not drawn)	none (no result: PTK2B oligo ant, FAK inh)
O=C(c1ccc(NS(=O)(=O)c2cccs2)cc1)N1CCCCC1	FAK inh 25 (no result: Mac1 fbg inh, CD11b adhes enh) | FAK inh confirm inactive
Cc1ccc(O)c(C2=NOC(O)(C(F)(F)F)C2)c1 (stereo not drawn)	none
O=C(Cn1nnc2ccccc21)OCC(=O)c1ccc(Cl)c(Cl)c1	PTK2B oligo ant -4 (no result: Mac1 fbg inh, CD11b adhes enh)
Cc1oc2c(O)c(O)ccc2c(=O)c1-c1cnn(-c2ccccc2)c1	none
COc1cc(-c2cc(OC)c3c(C)oc(C)c3c(=O)c2)ccc1O	FAK inh 20.5 | FAK inh confirm inactive
O=C(ONc1ccc(N=NC(=O)c2ccccc2O)cc1)c1ccccc1	FAK inh 79.9 | FAK inh confirm 21.8
Cc1ccc(-c2nc3ccccc3s2)cc1NC(=O)c1cc(-n2cnnc2)ccc1Cl	FAK inh 29 (no result: Mac1 fbg inh, CD11b adhes enh) | FAK inh confirm inactive
c1ccc2c(-c3ccncc3)c[nH]c2c1	FAK inh 20.6 | FAK inh confirm inactive
O=Cc1ccc2noc(-c3ccc(F)cc3)c2c1	FAK inh 34 | FAK inh confirm 33
O=c1c2ccccc2nc(N/N=C/c2ccc(O)cc2)n1O	none
COCc1cc(C)nc2sc(C(=O)OC)c(N)c12	none
CC(C)(C)n1nc(-c2ccc(F)cc2)c2c(N)ncnc21	FAK inh 32.0 | FAK inh confirm inactive
O=S(=O)(N/N=C\C=C\c1ccccc1)c1ccc(Cl)cc1	none
CCOC(=O)C1CCN(C(=O)Nc2ccc3nc(-c4ccco4)c(-c4ccco4)nc3c2)CC1	FAK inh 93 | FAK inh confirm inactive
COc1ccc(/C=N/NC(=O)c2ccn[nH]2)cc1COc1ccc(Cl)cc1Cl	FAK inh 21.2 | FAK inh confirm inactive
CC(=O)C(N=Nc1ccccc1)(Sc1nnc(-c2ccccc2)n1-c1ccccc1)C(C)=O	PTK2B oligo ant -3.1 (no result: Mac1 fbg inh, CD11b adhes enh)
N#Cc1c2n(c3c(=O)n(Cc4ccccc4Cl)cnc13)CCCC2	none
